Source: PubChem BioAssay (NCI)
The panel holds about 83,000 compounds, 20% with a hit somewhere; the sample as a whole holds those more often.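 The test compound was applied at a single concentration to cells in 96-well plates for 48 hours, and percent growth was recorded.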 Unmarked numbers belong to inactive results. Calls of active or inactive are those of the source. The calls were made as follows: active = growth percent below 10; inactive = the rest.

What follows are compounds tested on CAKI-1 renal (assay: NCI-60 one-dose screen, 48 h (100 = growth as untreated, 0 = no growth, -100 = all killed)). Details: 10 µM unless noted.

Compound	growth
Cc1ccc(-c2nc([P+](c3ccccc3)(c3ccccc3)c3ccccc3)c(N3CCOCC3)o2)cc1	13.1%
O=C1OC(c2ccc(Cl)c(Cl)c2)=C/C1=C/c1cccc([N+](=O)[O-])c1	91.3%
COc1ccccc1-n1cnc(N)c1C(=O)c1cc(OC)c(OC)c(OC)c1	39.8%
COc1ccc2c(c1)C/C(=C\c1cc(-c3ccc4c(c3)OCO4)n[nH]1)C2=O	90.3%
CN(C)CCCC1(c2ccc(F)cc2)OCc2cc(-c3ccc(C(F)(F)F)nc3)ccc21 (centres undefined)	55.4%
O=c1c(CNc2ccc(S(=O)(=O)Nc3nccs3)cc2)coc2ccccc12	98.5%
Cc1ccc2c(c1)c(-c1nc(-c3c[nH]c4ncccc34)cs1)cn2C	107%
CC1(C)C(=O)/C(=C\c2ccco2)C[C@]2(C)[C@H]3CC[C@@H]4[C@@H](C(=O)/C=C/c5ccco5)CC[C@@]4(C)[C@]3(C)CC[C@@H]12	53.9%
Cc1ccc(-c2nc([P+](c3ccccc3)(c3ccccc3)c3ccccc3)c(N3C[C@H]4C[C@H](C3)c3cccc(=O)n3C4)o2)cc1	98.5%
C=C(C)[C@@H]1CC[C@]2(CN)CC[C@]3(C)[C@H](CC[C@@H]4[C@@]5(C)CCC(=O)NC(C)(C)[C@@H]5CC[C@]43C)[C@@H]12	59.9%
Nc1c(Cl)cc(N=Nc2ccccc2)cc1Cl	89.9%
CC(=O)O[C@H]1CC[C@]2(C)[C@H]3C(=O)C=C4[C@@H]5C[C@](C)(C(=O)N6CCCNCC6)CC[C@]5(C)CC[C@@]4(C)[C@]3(C)CC[C@H]2C1(C)C	-99.3% (active)
CCCCCC1CCCCN1C(=O)OCC (centres undefined)	99.4%
Cn1cc(-c2nc(-c3c[nH]c4ncccc34)cs2)c2cc(Br)ccc21	78%
O=C(N/N=C\c1ccccc1O)C1CC1	115%
COc1ccc(OCC(CO)N2CCN(c3ccccc3)CC2)cc1 (centres undefined)	90.6%
Cn1cc(-c2nc(-c3c[nH]c4ncccc34)cs2)c2ccccc21	79.1%
CC1(C)CC[C@]2(C(=O)Nc3ccccn3)CC[C@]3(C)C(=CC[C@@H]4[C@@]5(C)C/C(=C/c6ccncc6)C(=O)C(C)(C)[C@@H]5CC[C@]43C)[C@@H]2C1	40.4%
C=C(C)[C@@H]1CC[C@]2(C(=O)O)CC[C@]3(C)[C@H](CC[C@@H]4[C@@]5(C)C/C(=C/c6cccc(I)c6)C(=O)C(C)(C)[C@@H]5CC[C@]43C)[C@@H]12	11.9%
Oc1cccc2oc(=S)[nH]c12	120%
CC(=O)O[C@H]1CC[C@@]2(C)C(=CC[C@@H]3[C@@H]2CC[C@]2(C)C(=O)N(O)C(=O)C[C@@H]32)C1	64.1%
COc1ccc2c(c1)c(-c1nc(-c3c[nH]c4ncccc34)cs1)cn2C	55.1%
O=C(O)c1cccc2c1Cc1cc([N+](=O)[O-])ccc1-2	89.5%
CCOc1ccc(NC(=O)c2ccccc2-c2ccccc2C(=O)O)cc1	98.9%
O=c1c2sc3ncc(Br)cc3c2ncn1-c1cccc(Cl)c1	98.8%

Each compound was assayed on A498 renal in the same assay as above. Details: 10 µM unless noted.

Compound	growth
Cn1c(/C(C#N)=C/c2ccc3ccccc3c2)cc2ccccc21	2.85% (active)
Cn1cc(-c2nc(-c3c[nH]c4ncccc34)cs2)c2cc(F)ccc21	42.3%
NC1=NN=C2N(N)C(=O)c3cnn(-c4ccccc4)c3N2c2nc(-c3ccccc3)cc(-c3ccccc3)c21	114%
Fc1ccc2nc(-c3cc(-c4ccc5c(c4)OCO5)n[nH]3)[nH]c2c1	71.7%
CN(C)c1ccc(-c2ccc(-c3ccc(C(=N)N)c(F)c3)s2)cc1	4.91% (active)
Cc1cc(C)nc(NC(N)=NCCc2ccccc2)n1	86.9%
C=C(C)[C@@H]1CC[C@]2(C(=O)O)CC[C@]3(C)[C@H](CC[C@@H]4[C@@]5(C)C/C(=C/c6ccc(OC)cc6)C(=O)C(C)(C)[C@@H]5CC[C@]43C)[C@@H]12	49.6%
COc1ccc2[nH]cc(-c3nc(-c4c[nH]c5ncccc45)cs3)c2c1	10.9%
CCc1ccc(-c2ccc(Nc3ccccc3)nn2)cc1S(N)(=O)=O	72.2%
Cn1cccc1/C=C1/SC(=S)N(CCc2ccc(O)cc2)C1=O	81.8%
O=c1c(CNc2ccc(S(=O)(=O)Nc3ncccn3)cc2)coc2ccccc12	102%
O=C1OC(c2ccc(Cl)c(Cl)c2)=C/C1=C/c1cccc([N+](=O)[O-])c1	101%
COc1ccccc1-n1cnc(N)c1C(=O)c1cc(OC)c(OC)c(OC)c1	26.6%
COc1ccc2c(c1)C/C(=C\c1cc(-c3ccc4c(c3)OCO4)n[nH]1)C2=O	85.5%
CN(C)CCCC1(c2ccc(F)cc2)OCc2cc(-c3ccc(C(F)(F)F)nc3)ccc21 (centres undefined)	89.8%
O=c1c(CNc2ccc(S(=O)(=O)Nc3nccs3)cc2)coc2ccccc12	112%
Cc1ccc2c(c1)c(-c1nc(-c3c[nH]c4ncccc34)cs1)cn2C	112%

Compound	growth
CC1(C)C(=O)/C(=C\c2ccco2)C[C@]2(C)[C@H]3CC[C@@H]4[C@@H](C(=O)/C=C/c5ccco5)CC[C@@]4(C)[C@]3(C)CC[C@@H]12	91.3%
C=C(C)[C@@H]1CC[C@]2(CN)CC[C@]3(C)[C@H](CC[C@@H]4[C@@]5(C)CCC(=O)NC(C)(C)[C@@H]5CC[C@]43C)[C@@H]12	96.2%
Nc1c(Cl)cc(N=Nc2ccccc2)cc1Cl	73.6%
CC(=O)O[C@H]1CC[C@]2(C)[C@H]3C(=O)C=C4[C@@H]5C[C@](C)(C(=O)N6CCCNCC6)CC[C@]5(C)CC[C@@]4(C)[C@]3(C)CC[C@H]2C1(C)C	74.1%
CCCCCC1CCCCN1C(=O)OCC (centres undefined)	91.4%
Cn1cc(-c2nc(-c3c[nH]c4ncccc34)cs2)c2cc(Br)ccc21	68.4%
O=C(N/N=C\c1ccccc1O)C1CC1	113%
COc1ccc(OCC(CO)N2CCN(c3ccccc3)CC2)cc1 (centres undefined)	108%
Cn1cc(-c2nc(-c3c[nH]c4ncccc34)cs2)c2ccccc21	81.5%
CC1(C)CC[C@]2(C(=O)Nc3ccccn3)CC[C@]3(C)C(=CC[C@@H]4[C@@]5(C)C/C(=C/c6ccncc6)C(=O)C(C)(C)[C@@H]5CC[C@]43C)[C@@H]2C1	-17.2% (active)
C=C(C)[C@@H]1CC[C@]2(C(=O)O)CC[C@]3(C)[C@H](CC[C@@H]4[C@@]5(C)C/C(=C/c6cccc(I)c6)C(=O)C(C)(C)[C@@H]5CC[C@]43C)[C@@H]12	22.1%
Oc1cccc2oc(=S)[nH]c12	94.8%
CC(=O)O[C@H]1CC[C@@]2(C)C(=CC[C@@H]3[C@@H]2CC[C@]2(C)C(=O)N(O)C(=O)C[C@@H]32)C1	92.7%
COc1ccc2c(c1)c(-c1nc(-c3c[nH]c4ncccc34)cs1)cn2C	60.1%
O=C(O)c1cccc2c1Cc1cc([N+](=O)[O-])ccc1-2	93.1%
CCOc1ccc(NC(=O)c2ccccc2-c2ccccc2C(=O)O)cc1	93.3%
O=c1c2sc3ncc(Br)cc3c2ncn1-c1cccc(Cl)c1	71.7%
